Usually inhibition stands for the relative decrease from the control value, in per cent.

About 380 (27%) of roughly 1,400 compounds were called active. The list shows a part of the results. Values without a mark were called inactive.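 The calls were made as follows: active = mean inhibition above 50% across duplicate retests at 10 µM; inactive = the rest.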

The text below walks through data of PubChem BioAssay AID488841 (Sanford-Burnham Center for Chemical Genomics, 2010).

A short description of the test: inhibition of NALP1/ASC/caspase-1 reporter signal in yeast, confirmation, NALP1 inhibitor project, S. cerevisiae, luminescence, single concentration (AID 488841).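 Also: plate controls were DMSO in galactose medium for no effect and cells in plain SD medium for full effect.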 The settings on record: S. cerevisiae NALP1/ASC/Caspase-1 reporter, beta-gal luminescence; at 10 µM; stronger effect = higher value.
As for `CCOC(=O)C1CCN(C(=O)c2cc3cc4cc(OC)ccc4nc3o2)CC1`, the inhibition was 45.9%.

Consider `COc1ccccc1NC1=C(N2CCCCC2)C(=O)c2ccccc2C1=O`, for which the inhibition was 49.1%. The figure for `COc1ccc(OC)c(NC(=O)c2sc3nc(Cc4ccccc4)cc(C(F)(F)F)c3c2N)c1` is 23.5%; for `Cc1nn(-c2ccccc2)c(Cl)c1/C=C(\C#N)C(=O)NC(C)C` it is 55.2% (active); for `COC(=O)C(Cc1ccccc1)NC(=O)COc1ccc(C(C)(C)C)cc1` (configuration not stated) it is 36.6%. The figure for `CN1CCN(C(=O)CSc2nc3c(c(=O)n(C)c(=O)n3C)n2C)CC1` is 29.1%. As to `CCCCCCCCCCCCCCCC[n+]1cccc(C(=O)N(CC)CC)c1`, the inhibition was 80.4% (active). The figure for `Cc1ccc(Cn2nnnc2CN2CCC(c3nc4ccc(Cl)cc4[nH]3)CC2)cc1` is 34.2%; for `COc1cc2ccccc2c2c1CCCC2=O` it is 27.6%; for `O=C(c1cccc(F)c1)N1CCN(c2cc(N3CCCCC3)c(F)cc2[N+](=O)[O-])CC1` it is 46.2%. Consider `O=[N+]([O-])c1cc2oc3c(c2c(C=NCc2ccccc2)c1O)CCCC3`, for which the inhibition is 34.6%.

In the case of `O=C(CN(Cc1ccccc1)S(=O)(=O)c1ccc(S(=O)(=O)N2CCOCC2)cc1)Nc1ccccc1`, the inhibition is 27.6%.

Turning to `CCN(C(=O)c1ccco1)c1nnc(-c2ccc(OC)cc2)s1`, the inhibition is 38%. As to `Cc1cc(=O)oc2cc(OCC(=O)N3CCN(C(=O)c4ccco4)CC3)ccc12`, the inhibition was 21.1%. The figure for `CCn1c(N2CCN(C(=O)C34CC5CC(CC(C5)C3)C4)CC2)nc2ccccc21` is 44.6%. As for `COc1ccc(/C=N/OC(=O)Nc2ccccc2)cc1[N+](=O)[O-]`, the figure is 23.2%; as for `CN1CCN(C2=C(Cl)C(=O)N(CCc3ccccc3)C2=O)CC1`, 46.6%. The figure for `COc1ccccc1N1CCN(CCCCCCOc2ccc(F)cc2)CC1` is 63.4% (active); for `CN(C)CCCN(C(=O)CCS(=O)(=O)c1ccccc1)c1nc2cc3c(cc2s1)OCO3` it is 61.2% (active). As to `CCC(=O)N1CCc2cc(S(=O)(=O)N3CCc4ccccc43)ccc21`, the inhibition is 10.5%. The figure for `CC1(C)COC(/C=C/c2ccc([N+](=O)[O-])cc2)=N1` is 74.7% (active); for `Cc1cc(C)c(S(=O)(=O)Nc2ccc(OCC(=O)O)cc2)c(C)c1` it is 27.6%; for `COc1ccc(NC(=O)N2CCC(CO)(CC3CCCCO3)CC2)c(OC)c1` (configuration not stated) it is 29.4%.

`CCN1/C(=C/c2ccc3ccc(C)cc3[n+]2CC)Sc2ccccc21`: the inhibition was 21.4%. For the molecule `O=C(NCc1ccc(F)cc1)c1cc(-c2ccco2)on1`, the inhibition was 33%. The figure for `Cc1cccc(N2C(=O)CC(Sc3ccccc3C(=O)O)C2=O)c1` (configuration not stated) is 42.5%.

`O=C(N/N=C/c1cc(Cl)ccc1O)c1ccc(Br)cc1`: the inhibition was 43.6%. `S=C(NCCc1ccccc1)Nc1ccc(Br)cc1`: the inhibition is 70.2% (active).

As for `C=CCNC(=S)N/N=C(\C)c1ccccn1`, the inhibition is 57.5% (active). As for `CN(C)CCN(C(=O)/C=C/c1cccs1)c1nc2ccc(F)cc2s1`, the figure is 72.1% (active).

On to `CCN(C(=O)COC(=O)c1cccnc1Nc1cccc(C(F)(F)F)c1)C1CCS(=O)(=O)C1` (configuration not stated), for which the inhibition was 45.4%. As for `O=C(CCl)Nc1nc(-c2ccco2)c(-c2ccco2)s1`, the figure is 32.2%; as for `C#C[C@]1(O)CC[C@H]2[C@@H]3CCc4cc(O)ccc4[C@H]3CC[C@@]21C`, 65.4% (active). As for `c1ccc(-c2cccc(-c3ccccn3)n2)nc1`, the figure is 86.2% (active); as for `Cc1ccc(S(=O)(=O)c2nc(C)oc2NCc2ccccc2)cc1`, 35%.

As for `Cc1ccc(C(C)C)cc1OCCN1CCCC1`, the inhibition is 40.4%. As for `C/C(=N\NC(=O)c1csc(C)c1C)c1ccc(Cl)s1`, the figure is 40.9%; as for `NS(=O)(=O)c1ccc(NC(=O)COC(=O)c2cn(-c3ccccc3)nc2-c2ccc(F)cc2)cc1`, 18.7%.

Consider `CC(=O)N(C1=C(Cl)C(=O)c2ccccc2C1=O)C1CCCCC1`, for which the inhibition was 58% (active). Regarding `O=C(c1cccc([N+](=O)[O-])c1)n1nc(-c2ccccc2)nc1NCc1ccccc1`, the inhibition is 37%. The figure for `CC1=C/C(=N\OS(=O)(=O)c2ccccc2)C(C(C)C)=CC1=O` is 88.5% (active); for `COc1ccc(/C=N/N2CCOCC2)cc1COc1ccc(Cl)cc1` it is 51.8% (active). `CCSc1nnc(NC(=O)c2ccccc2)s1`: the inhibition is 83.2% (active). As for `CC(=O)N1CC[n+]2c(-c3ccc(Cl)cc3Cl)csc21`, the figure is 19.1%; as for `O=C(NC(Nc1nc2ccc([N+](=O)[O-])cc2s1)(C(F)(F)F)C(F)(F)F)c1ccccc1Cl`, 99.5% (active); as for `Clc1ccc2c(N/N=C/c3ccc(Br)cc3)ccnc2c1`, 47.6%.

With `O=C(Oc1ccc(/C=N/NC(=O)c2ccccc2O)cc1)c1ccccc1`, the inhibition was 30.9%.

Turning to `CCN(CC)S(=O)(=O)c1ccc(NS(=O)(=O)c2cccs2)cc1`, the inhibition is 16.4%. Turning to `N#CCc1c(C#N)c(N)nc(N2CCN(Cc3ccc4c(c3)OCO4)CC2)c1C#N`, the inhibition was 27.2%.

`Cc1cccc(C(=O)NNC(=O)CN2C(=O)c3ccccc3C2=O)c1`: the inhibition was 24.9%. As for `CCOC(=O)N1CCN(c2c(NCCOC)c(=O)c2=O)CC1`, the figure is 26.4%; as for `CCOc1ccccc1C(=O)OCC(=O)Nc1ccc(N2CCCCC2)cc1`, 36.1%.
